The text below walks through data of PubChem BioAssay (Tox21).

A number with no mark means an inactive call. Results filed as inconclusive are left out. Active and inactive are the calls of the source. Unless noted, the call rests on the fitted dose curve; in most records, active means well fitted curve in the direction sought with a large enough effect in the repeat runs; inconclusive means weak or mixed curves; inactive means no such curve, though single readings can be large; an effect the other way counts as inactive or inconclusive.

Experiment [1] in a line: qHTS assay to identify small molecule agonists of H2AX (AID 1224845; active means well fitted activation curve with a large enough effect in the signal ratio in the repeat runs, not every such curve was filed as active; the % refers to the signal ratio; further: potency means the concentration at half of the fitted maximal effect). The essentials: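 Wild-type CHO-K1 cells, plated overnight, exposed 3hr at 37C to 15 concentrations (0.76% DMSO final). Lysed, then HTRF anti-pH2AX (S139) cryptate and anti-H2AX-d2 antibodies, 24 hr room temperature; 665/620 nm emission read.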
For orientation: qHTS replaces the single test concentration by a dilution series.

Experiment [2] is described as follows: qHTS RealTime-Glo MT Cell Viability Assay in HEK293 cells - 32 hour (AID 1224868). Further: nearly all actives have a fitted effect of over 50% in size. Further: potency means the concentration at half of the fitted maximal effect. The procedure, abridged:
(§1)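 HEK293 cells seeded with NanoLuc/prosubstrate reagent, rested 5 h at 37 C, then dosed and kept at 37 C up to 40 h. Nonlytic real-time luminescence from viable cells read at 0, 8, 16, 24, 32 and 40 h.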

The nature of experiment [3]: A CellTox Green Cytotoxicity Assay to monitor cytotoxicity in HEK293 cells - 0 hour (AID 1224869). Further: nearly all actives have a fitted effect of over 50% in size. The procedure, abridged:
(§2)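 HEK293 cells, 600/well, were preincubated 5 hours and then exposed to compounds at 37 C for up to 40 hours. A cell-impermeant cyanine dye staining dead-cell DNA was read by fluorescence at 0, 8, 16, 24, 32 and 40 h time points.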

A short description of experiment [4]: A CellTox Green Cytotoxicity Assay to monitor cytotoxicity in HEK293 cells - 40 hour (AID 1224871). Further: nearly all actives have a fitted effect of over 45% in size. Further: potency means the concentration at half of the fitted maximal effect. The procedure, abridged:
as §2

A short description of experiment [5]: qHTS RealTime-Glo MT Cell Viability Assay in HEK293 cells - 40 hour (AID 1224874). Further: nearly all actives have a fitted effect of over 50% in size. Further: potency means the concentration at half of the fitted maximal effect. To be noted: RealTime-Glo luminescence; max response: active compounds read low. The procedure, abridged: (§3)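 600 cells/well were plated with the nonlytic NanoLuc/prosubstrate reagent, pre-incubated 5 h, then given 23 nL of compound in DMSO. Incubation at 37 C for 40 h, with luminescence from viable-cell-reduced substrate read repeatedly from 0 h.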

The nature of experiment [6]: A CellTox Green Cytotoxicity Assay to monitor cytotoxicity in HEK293 cells - 24 hour (AID 1224875). Further: nearly all actives have a fitted effect of over 45% in size. The essentials: as §2
The nature of experiment [7]: A CellTox Green Cytotoxicity Assay to monitor cytotoxicity in HepG2 cells - 16 hour (AID 1224876). Further: nearly all actives have a fitted effect of over 45% in size. The essentials: (§4)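 HepG2 cells, 600/well, preincubated 5 h with CellTox Green dye, then exposed to Tox21 compounds in DMSO at 37 C for up to 40 h. Dead-cell DNA fluorescence read at the indicated time point.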
Experiment [8] can be described thus: qHTS RealTime-Glo MT Cell Viability Assay in HepG2 cells - 32 hour (AID 1224877). Further: nearly all actives have a fitted effect of over 55% in size. Further: potency means the concentration at half of the fitted maximal effect. The essentials: (§5)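 HepG2 cells (600/well) were dispensed with RealTime-Glo reagents, incubated 5 h at 37 °C, then treated with compounds in DMSO for up to 40 h. Nonlytic NanoLuc luminescence reflecting viable cells was read at each stated time point.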
Experiment [9] can be described thus: A CellTox Green Cytotoxicity Assay to monitor cytotoxicity in HepG2 cells - 24 hour (AID 1224878). Further: nearly all actives have a fitted effect of over 45% in size. Further: potency means the concentration at half of the fitted maximal effect. The essentials: as §4
A short description of experiment [10]: qHTS RealTime-Glo MT Cell Viability Assay in HEK293 cells - 0 hour (AID 1224880). The essentials: as §3
The nature of experiment [11]: A CellTox Green Cytotoxicity Assay to monitor cytotoxicity in HEK293 cells - 32 hour (AID 1224881). Further: nearly all actives have a fitted effect of over 40% in size. Further: potency means the concentration at half of the fitted maximal effect. The procedure, abridged:
as §2

Experiment [12] is described as follows: qHTS assay to identify small molecule agonists of the hypoxia (HIF-1) signaling pathway (AID 1224846; active means well fitted activation curve with a large enough effect in the signal ratio in the repeat runs, not every such curve was filed as active; the % refers to the signal ratio). The procedure, abridged:
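HRE-bla ME-180 beta-lactamase reporter cells in medium with 0.5% dialyzed FBS, pre-incubated 5 h then exposed to compounds 17 h at 37C, 5% CO2; reporter induction read with CCF4-AM FRET substrate.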

Experiment [13] can be described thus: qHTS assay to identify small molecule agonists of the estrogen related receptor (ERR) signaling pathway from Tox21 library (AID 1224849; calls by dose curve; further: nearly all actives have a fitted effect of over 15% in size). Conditions: ERR reporter cell line, ONE-Glo luciferase, 18 h; at 92.4 µM (top of the series) unless noted. The procedure, abridged:
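ERR reporter cells (NTP line) pre-incubated 6 hours at 37 C, then exposed to compounds for 18 hours at 37 C. ONE-Glo luciferase luminescence was read after 30 minutes at room temperature.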

Experiment [14] in a line: qHTS RealTime-Glo MT Cell Viability Assay in HepG2 cells - 24 hour (AID 1224867). Further: nearly all actives have a fitted effect of over 50% in size. The essentials: as §5
The nature of experiment [15]: qHTS RealTime-Glo MT Cell Viability Assay in HepG2 cells - 40 hour (AID 1224870). Further: nearly all actives have a fitted effect of over 50% in size. The essentials:
(§6)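 HepG2 cells (600/well) mixed with RealTime-Glo MT reagent, settled 5 h at 37 C/5% CO2 before compound addition. Nonlytic NanoLuc luminescence from viable-cell prosubstrate reduction read repeatedly during 40 h treatment at 37 C.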

A short description of experiment [16]: qHTS RealTime-Glo MT Cell Viability Assay in HEK293 cells - 16 hour (AID 1224872). The procedure, abridged:
as §1

Experiment [17] in a line: A CellTox Green Cytotoxicity Assay to monitor cytotoxicity in HepG2 cells - 40 hour (AID 1224879). Further: nearly all actives have a fitted effect of over 40% in size. The essentials: as §4
Experiment [18] in a line: qHTS assay to identify small molecule agonists of H2AX - cell viability counter screen (AID 1224847; calls by dose curve; further: top concentration of the series differs between compounds; nearly all actives have a fitted effect of over 30% in size). The essentials: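 Read-out: CellTiter-Glo luminescence, 30 min RT. Cells: wild-type CHO-K1, 1000/well, 10% FBS, plated overnight at 37C. Treatment: 15 concentrations, 3 hr, 37C, 0.76% DMSO.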
Experiment [19] in a line: qHTS assay to identify small molecule antagonists of the estrogen related receptor (ERR) signaling pathway from Tox21 library (AID 1224848). Further: nearly all actives have a fitted effect of over 50% in size. The procedure, abridged:
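ERR reporter cell line (from NTP) seeded 2,000 cells/well, rested 6 h at 37 C/5% CO2, then pin-dosed with compounds in DMSO. After 18 h at 37 C, ONE-Glo added; luminescence read after 30 min at room temperature.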

The nature of experiment [20]: qHTS RealTime-Glo MT Cell Viability Assay in HepG2 cells - 8 hour (AID 1224873). Further: nearly all actives have a fitted effect of over 55% in size. The essentials:
as §6
On the % scale 0 is the no-effect control and ±100 the full control effect.

Take `C=CC(=O)OCC(C)OCC(C)OCC(C)OC(=O)C=C` (stereo not drawn): the Potency in [1] is 101 µM (active); in experiment [2] it was 43.6 µM (active); in [4] it was 54.9 µM (active); in experiment [5] it was 43.6 µM (active); in [8], 54.9 µM (active); in [9] it was 54.9 µM (active). For the same compound, in [11], the Potency was 54.9 µM (active). Besides, the Potency result in experiment [3], in [6], in [7] and in experiment [10] was “inactive” in each case.

`C=CC(=O)OCCOC(=O)CCC(=O)O`: the Potency entry in experiment [1], in experiment [14], in experiment [2], in experiment [3], in [15] and in experiment [16] was “inactive” each time. In addition, the Potency entry in experiment [6], in experiment [7], in experiment [8], in experiment [9], in experiment [17] and in experiment [11] was “inactive” throughout. In experiment [12], the compound was called inactive. The activity change, positive = activation in experiment [13] was 67.1% (active). Further, the max response in [5] was 19.5%.

In the case of `CN1CCC(=C2c3ccccc3C=Cc3ccccc32)CC1`, the Potency entry in experiment [1], in experiment [18], in experiment [19], in [3], in experiment [15] and in [16] was “inactive” in each case. Also, the Potency entry in experiment [20], in experiment [6], in experiment [8], in experiment [10] and in experiment [11] was “inactive” in each case. For the same compound, the activity change, positive = activation in experiment [13] is 5.98% [at 42.5 µM].

In the case of `CCCCCCCC/C=C\CCCCCCCC(N)=O`, the Potency result in experiment [1], in [14], in experiment [3], in experiment [15], in experiment [20] and in experiment [7] was “inactive” throughout. For the same compound, the Potency entry in [8] and in experiment [10] was “inactive” each time. Besides, the activity change, positive = activation in [13] is -4.69%. Moreover, in experiment [9], the Potency was 24.5 µM (active).

As for `CN(C)CC/C=C1\c2ccccc2COc2ccccc21`, the Potency entry in experiment [1], in experiment [18], in [14], in experiment [2], in [3] and in experiment [15] was “inactive” each time. The Potency entry in experiment [4], in [16], in [20], in [6], in experiment [7] and in experiment [8] was “inactive” each time. Also, the Potency result in experiment [9], in [10] and in experiment [11] was “inactive” in each case. The max response in [5] was 3.53%.

Consider `CCCCCOC(=O)COc1cc(N2C(=O)C3=C(CCCC3)C2=O)c(F)cc1Cl`, for which the Potency entry in experiment [1], in experiment [14], in experiment [2], in [3], in [15] and in experiment [4] was “inactive” in each case. The Potency entry in [16], in [20], in [6], in [7], in experiment [8] and in experiment [9] was “inactive” throughout. In addition, the Potency entry in [17], in experiment [10] and in experiment [11] was “inactive” in each case. In experiment [12], the compound was classed as inactive. In addition, in experiment [5], the max response was 4.37%.

As to `CNCC[C@@H](Oc1ccccc1C)c1ccccc1`, the Potency result in experiment [1], in experiment [18], in experiment [14], in experiment [2], in experiment [3] and in experiment [15] was “inactive” throughout. Moreover, the Potency entry in [4], in experiment [16], in [20], in [6], in experiment [8] and in experiment [9] was “inactive” throughout. In addition, the Potency entry in experiment [17] and in experiment [11] was “inactive” each time. For the same compound, the activity change, positive = activation in [13] is -15.2% [at 42.5 µM]. In addition, the max response in experiment [5] is -5.29%.

Take `Cc1ccccc1N=Nc1ccc(N=Nc2c(O)ccc3ccccc23)c(C)c1`: the Potency result in [1], in experiment [2], in experiment [3], in experiment [15], in experiment [4] and in experiment [16] was “inactive” throughout. Moreover, the Potency entry in experiment [6], in [7], in experiment [8], in [9], in experiment [17] and in [10] was “inactive” throughout. For the same compound, in [11], the Potency entry is “inactive”. Moreover, in experiment [12], the result was inactive. The activity change, positive = activation in experiment [13] is 11.4% [at 42.5 µM]. The max response in experiment [5] was 1.3%.
